# From PubChem BioAssay AID1159580 (chemical genetic matrix, 2015)
# The whole screen tested about 5,500 compounds, of which about 2,000 (36%) were called active. Inconclusive results (about 18%) are left out. The list shows a part of the results. A number with no mark means an inactive call. Rule as the data show it: active = normalized growth mostly below about 0.91 (no sharp cut-off); inconclusive = no clear call, values can overlap the other calls; inactive = mostly above about 0.92.
# Experiment: chemical genetic growth profiling, strain panel (AID 1159580);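 also: tested at 20 µM; growth read once vehicle control cultures reached saturation at 30 °C; 1 = growth at the plate median or of vehicle wells; lower values mean less growth of the strain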
# Details: S. cerevisiae deletion strains, growth OD
# [1] = locus YHR030C, strain SLT2, hits give low values
# [2] = locus YHR079C, strain IRE1, hits give low values
# [3] = locus YJL095W, strain BCK1, hits give low values
# [4] = locus YJR066W, strain TOR1, hits give low values
# [5] = locus YLR113W, strain HOG1, hits give low values
# [6] = locus YNL183C, strain NPR1, hits give low values
# [7] = locus YOR231W, strain MKK1, hits give low values
# [8] = locus YPL256C, strain CLN2, hits give low values
smiles,measurement,setting,value
COc1ccc(-c2cc(=O)c3c(O)c(OC)c(OC)c(OC)c3o2)cc1OC,normalized growth,"locus YAL021C, strain ccr4, hits give low values",0.997
same,normalized growth,"locus YAL026C, strain drs2, hits give low values",0.974
same,normalized growth,"locus YAL030W, strain snc1, hits give low values",0.995
same,normalized growth,"locus YBL061C, strain skt5, hits give low values",0.991
same,normalized growth,"locus YBR009C, strain hhf1, hits give low values",0.965
same,normalized growth,"locus YBR023C, strain chs3, hits give low values",1
same,normalized growth,"locus YBR171W, strain sec66, hits give low values",0.994
same,normalized growth,"locus YBR231C, strain swc5, hits give low values",0.976
same,normalized growth,"locus YBR279W, strain paf1, hits give low values",0.995
same,normalized growth,"locus YCL011C, strain gbp2, hits give low values",0.989
same,normalized growth,"locus YCL016C, strain dcc1, hits give low values",0.996
same,normalized growth,"locus YCL069W, strain vba3, hits give low values",1.01
same,normalized growth,"locus YCR088W, strain abp1, hits give low values",0.997
same,normalized growth,"locus YDL005C, strain med2, hits give low values",0.998
same,normalized growth,"locus YDL040C, strain nat1, hits give low values",1.02
same,normalized growth,"locus YDR001C, strain nth1, hits give low values",1
same,normalized growth,"locus YDR069C, strain doa4, hits give low values",0.972
same,normalized growth,"locus YDR137W, strain rgp1, hits give low values",1.2 [resistant] (active)
same,normalized growth,"locus YDR159W, strain sac3, hits give low values",0.967
same,normalized growth,"locus YDR195W, strain ref2",1.03
same,normalized growth,"locus YDR297W, strain sur2, hits give low values",0.988
same,normalized growth,"locus YDR334W, strain swr1, hits give low values",1
same,normalized growth,"locus YDR335W, strain msn5, hits give low values",1
same,normalized growth,"locus YDR392W, strain spt3, hits give low values",0.867
same,normalized growth,"locus YEL003W, strain gim4, hits give low values",0.994
same,normalized growth,"locus YEL037C, strain rad23, hits give low values",0.997
same,normalized growth,"locus YEL061C, strain CIN8 (second series), hits give low values",1.02
same,normalized growth,"locus YER015W, strain faa2, hits give low values",0.989
same,normalized growth,"locus YER016W, strain bim1, hits give low values",1.04
same,normalized growth,"locus YER111C, strain swi4, hits give low values",0.987
same,normalized growth,"locus YER155C, strain BEM2 (second series), hits give low values",0.939
same,normalized growth,"locus YFR010W, strain ubp6, hits give low values",0.997
same,normalized growth,"locus YGL167C, strain pmr1, hits give low values",0.992
same,normalized growth,"locus YGL173C, strain kem1, hits give low values",0.991
same,normalized growth,"locus YGL227W, strain vid30, hits give low values",0.99
same,normalized growth,"locus YGL240W, strain doc1, hits give low values",0.983
same,normalized growth,"locus YGL253W, strain hxk2, hits give low values",0.951
same,normalized growth,"locus YHR013C, strain ard1, hits give low values",1.01
same,normalized growth,"locus YHR027C, strain rpn1, hits give low values",1
same,normalized growth,[1],0.961
same,normalized growth,[2],0.949
same,normalized growth,"locus YHR142W, strain chs7, hits give low values",0.953
same,normalized growth,"locus YJL092W, strain hpr5, hits give low values",1
same,normalized growth,"locus YJL095W, strain BCK1 (second series), hits give low values",0.992
same,normalized growth,[3],1.01
same,normalized growth,"locus YJL115W, strain asf1, hits give low values",0.996
same,normalized growth,"locus YJL129C, strain trk1, hits give low values",0.949
same,normalized growth,"locus YJL154C, strain vps35, hits give low values",0.998
same,normalized growth,"locus YJL164C, strain tpk1, hits give low values",0.995
same,normalized growth,"locus YJL166W, strain qcr8, hits give low values",0.974
same,normalized growth,"locus YJL187C, strain SWE1, hits give low values",0.989
same,normalized growth,[4],0.914
same,normalized growth,"locus YKL160W, strain elf1, hits give low values",0.994
same,normalized growth,"locus YKR026C, strain gcn3, hits give low values",0.995
same,normalized growth,"locus YKR091W, strain srl3, hits give low values",1.03
same,normalized growth,"locus YLL001W, strain dnm1, hits give low values",0.984
same,normalized growth,"locus YLL026W, hits give low values",0.998
same,normalized growth,"locus YLL041C, strain sdh2, hits give low values",1
same,normalized growth,"locus YLR027C, strain aat2, hits give low values",0.997
same,normalized growth,[5],1
same,normalized growth,"locus YLR221C, strain rsa3, hits give low values",0.943
same,normalized growth,"locus YLR258W, strain gsy2, hits give low values",1
same,normalized growth,"locus YLR262C, strain YPT6 (second series), hits give low values",0.985
same,normalized growth,"locus YLR320W, strain mms22, hits give low values",0.975
same,normalized growth,"locus YLR342W, strain FKS1, hits give low values",1
same,normalized growth,"locus YLR357W, strain rsc2, hits give low values",0.972
same,normalized growth,"locus YLR370C, strain arc18, hits give low values",0.986
same,normalized growth,"locus YLR384C, strain iki3, hits give low values",0.974
same,normalized growth,"locus YML120C, strain ndi1, hits give low values",0.989
same,normalized growth,"locus YMR058W, strain fet3, hits give low values",0.815 (active)
same,normalized growth,"locus YMR125W, strain sto1, hits give low values",1.01
same,normalized growth,"locus YMR129W, hits give low values",1.01
same,normalized growth,"locus YMR205C, strain PFK2, hits give low values",1
same,normalized growth,"locus YMR231W, strain pep5, hits give low values",1
same,normalized growth,"locus YNL071W, strain lat1, hits give low values",0.994
same,normalized growth,[6],0.944
same,normalized growth,"locus YNL209W, strain ssb2, hits give low values",0.998
same,normalized growth,"locus YNL248C, strain rpa49, hits give low values",0.971
same,normalized growth,"locus YNL322C, strain KRE1 (second series), hits give low values",1
same,normalized growth,"locus YNR049C, strain mso1, hits give low values",1.01
same,normalized growth,"locus YOR001W, strain rrp6, hits give low values",0.94
same,normalized growth,"locus YOR070C, strain gyp1, hits give low values",0.978
same,normalized growth,"locus YOR080W, strain dia2, hits give low values",0.999
same,normalized growth,"locus YOR083W, strain WHI5, hits give low values",0.991
same,normalized growth,"locus YOR106W, strain vam3, hits give low values",0.954
same,normalized growth,[7],0.95
same,normalized growth,"locus YOR265W, strain rbl2, hits give low values",0.993
same,normalized growth,"locus YOR270C, strain vph1, hits give low values",0.962
same,normalized growth,"locus YOR290C, strain snf2, hits give low values",0.994
same,normalized growth,"locus YPL051W, strain arl3, hits give low values",0.947
same,normalized growth,"locus YPL078C, strain atp4, hits give low values",0.979
same,normalized growth,"locus YPL106C, strain sse1, hits give low values",0.953
same,normalized growth,"locus YPL240C, strain hsp82, hits give low values",1.03
same,normalized growth,[8],0.971
COc1ccc(-c2cc(=O)c3c(O)cc(OC)cc3o2)cc1,normalized growth,[1],0.924
same,normalized growth,[2],0.925
same,normalized growth,[3],0.931
same,normalized growth,[4],0.874
same,normalized growth,[5],0.905
same,normalized growth,[6],0.887
same,normalized growth,[7],0.919
same,normalized growth,[8],0.94
